# Compound activity deposited in PubChem by National Center for Advancing Translational Sciences (NCATS).
# NIH3T3 tox: NIH 3T3 cell cytotoxicity; NIH 3T3 viability, CellTiter-Glo ATP luminescence, 48-72 h; hit rate 4.3% among 94,000; Potency, µM (titrated, usually from 96.7 µM), for the others: top-dose activity change, negative = cytotoxicity, hits mostly inhibitors; note: % is set by controls: 0 for no effect and ±100 for the full control effect; nearly all actives have a fitted effect of over 55% in size
#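 NIH 3T3 cells at 400 cells/well received 23 nL of compound by pintool and were incubated 48 or 72 h at 37 °C. Viability was read as ATP-coupled CellTiter-Glo luminescence.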
# FLuc inh: blocks purified firefly luciferase enzyme activity; purified P. pyralis luciferase, luminescence, biochemical; Potency, µM (doses to about 115 µM), most hits filed as inhibitors; hit rate 2.5% among 76,000; AID 1347043; note: % is set by controls: 0 for no effect and ±100 for the full control effect; nearly all actives have a fitted effect of over 65% in size
#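 Cell-free enzyme assay, 10nM P. pyralis luciferase, luciferin and ATP each at 10uM. Inhibition profiled over a 6-point titration, read as luminescence.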
# GPT2 inh: GPT2 alanine aminotransferase inhibition; Q8TD30; Recombinant GPT2, coupled pyruvate oxidase/HRP Amplex Red fluorescence; Potency, µM (series often up to 57.7 µM), for inactives: at the highest dose activity change, negative = inhibition, usual class: inhibitors; hit rate 0.25% among 100,000; note: % is set by controls: 0 for no effect and ±100 for the full control effect; nearly all actives have a fitted effect of over 60% in size
#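 Fluorescence of coupled pyruvate oxidase/HRP/Amplex Red system (50uM Amplex, 30 min, dark) reports pyruvate formed by GPT2. Enzyme reaction: 10ng/uL GPT2, 2mM L-alanine, 250uM a-KG, 30 min room temperature, pH 7.5; 50uM AOA control.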
# HEK293 tox: HEK 293 cell cytotoxicity; hit rate 6.6% among 94,000; HEK 293 viability, ATP luminescence (CellTiter-Glo), 48-72 h; Potency, µM (titrated, usually from 115 µM), for inactives: top-dose activity change, negative = cytotoxicity, hits mostly inhibitors; AID 1345083; note: % is set by controls: 0 for no effect and ±100 for the full control effect; nearly all actives have a fitted effect of over 60% in size
#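 Viability of HEK 293 cells, plated at 250 cells/well, was judged by cellular ATP after compound treatment for 48 or 72 hr. Luminescence was imaged 10 min after CellTiter-Glo addition at room temperature.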
# hNpr1 antagonist: human Npr1 receptor antagonism. P16066. hit rate 1.6% among 76,000. HEK293 hNpr1 GloSensor cGMP, ANP-stimulated luminescence. Potency, µM (top dose mostly 46.3 µM), for inactives: at the top dose activity change, negative = inhibition, usual class: inhibitors. AID 1347048; calls by dose curve; note: % is set by controls: 0 for no effect and ±100 for the full control effect; nearly all actives have a fitted effect of over 60% in size
#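 HEK293 cells stably expressing human Npr1 and cGMP GloSensor pGS-40F, loaded 2 h with 2% GloSensor reagent, given compound 30 min at room temperature. Luminescence read before and 20 min after 0.1 nM hNppA.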
# NPR1 antag cnf: hNpr1 antagonism, confirmation assay. shares compounds with hNpr1 antagonist. HEK293 hNpr1 cGMP GloSensor luminescence, ANP-stimulated. Potency, µM (top dose mostly 57.6 µM), for inactives: top-dose activity change, negative = inhibition, usual class: inhibitors. hit rate 76% among 1,400; calls by dose curve; note: nearly all actives have a fitted effect of over 70% in size
# NPR2 antag: antagonizes human Npr2, subtype selectivity check; AID 1347046; hit rate 67% among 1,400; shares compounds with hNpr1 antagonist; HEK293 hNpr2 GloSensor cGMP luminescence, CNP-stimulated; Potency, µM (highest dose often 57.6 µM), for the others: at the highest dose activity change, negative = inhibition, usual class: inhibitors; calls by dose curve; note: nearly all actives have a fitted effect of over 70% in size
# FLuc counter: inhibits firefly luciferase, false Npr1 antagonist flag. shares compounds with hNpr1 antagonist. purified FLuc enzyme, luminescence, Km substrate. Potency, µM (series often up to 57.6 µM), inactives show at the highest dose activity change, negative = inhibition, actives largely listed as inhibitors. hit rate 0.7% among 1,400. AID 1347047; note: 0% is about no effect
# GloSensor ctrl: counter-screen for Npr1 antagonists: GloSensor control cell line. shares compounds with hNpr1 antagonist. HEK293 GloSensor cGMP, SNP-stimulated, luminescence. Potency, µM (top dose mostly 57.6 µM), without a hit: top-dose activity change, negative = inhibition, actives largely listed as inhibitors. hit rate 69% among 1,400. AID 1347051; calls by dose curve; note: % is set by controls: 0 for no effect and ±100 for the full control effect; nearly all actives have a fitted effect of over 70% in size
# * = called active by the depositor; i = inactive; u = inconclusive; x = no result given; ! = a repeat was not active; [ ] = dose if it differs, or a comment. The list is not random: actives were taken first. Their share in the collection is about 10%. Unless noted, calls come from the whole dose curve; as a rule, active = well fitted curve in the direction sought with a large enough effect; inconclusive = small, poorly fitted or top-dose-only effect, or another doubt; inactive = no such curve, though single readings can be large; an effect the other way counts as inactive or inconclusive. Potency is the fitted concentration of half-maximal effect.
SMILES,NIH3T3 tox,FLuc inh,GPT2 inh,HEK293 tox,hNpr1 antagonist,NPR1 antag cnf,NPR2 antag,FLuc counter,GloSensor ctrl
COc1ccc(-c2cnc3[nH]cc(CC(=O)Nc4cccnc4)c3c2)cc1,u,i,4%[88.5 µM],71µM*,u,u,-29%[86.2 µM],u,-23%[86.2 µM]
Cc1noc([C@@H]2CN(C(=O)c3ccsc3)C[C@H]2C(N)=O)n1,-13%,i,-28%,-15%,5%,x,x,x,x
O=C1NCc2ccccc2CC12CCN(CC1CCOCC1)CC2,-4%,x,i,-5%,x,x,x,x,x
CCn1nccc1C(=O)N1CCC(CCOc2ccc(F)cc2)C1 (stereo not drawn),u,i,-23%,35µM*,13µM*,22µM*,24µM*,-3%,24µM*
CC1Oc2ccc(NC(=O)Cc3ccccc3)cc2CN(Cc2ccc(Cl)cc2)C1=O (stereo not drawn),u,i,-1%,u,11µM*,22µM*,19µM*,4%,17µM*
Cn1nc(CN2CCOCC2)c2c1CCN(S(=O)(=O)c1ccccc1)C2,-26%,x,i,-9%,x,x,x,x,x
COc1ccc(CN2C[C@@H]3C(=O)N(Cc4ccc5c(c4)OCO5)C(=O)[C@@H]3C2)cc1OC,-34%,i,i,u,14µM*,17µM*,19µM*,-2%,12µM*
CC1=C[C@@H](CNC(=O)c2ccccn2)[C@H](C(C)C)C[C@H]1Cc1nnc(-c2ccncc2)o1,u,i,-4%[88.5 µM],22µM*,14µM*,18µM*,22µM*,-1%[86.2 µM],18µM*
COC(=O)c1ccc(NC(=O)N2CC(Oc3cccc(-c4nc(C)no4)c3)C2)cc1,u,i,-16%,u,13µM*,24µM*,24µM*,-1%,24µM*
COc1cccc(CN2CCCC(c3nc(-c4cccnc4)no3)CCNC(=O)CC2)c1 (stereo not drawn),u,i,i,u,2%,x,x,x,x
COCCCNC(=O)c1cc(C(C)(C)C)nc2c1cnn2C,u,x,-15%[88.5 µM],-12%[172 µM],x,x,x,x,x
COc1ncc(CN2CCC3(CC2)OC(=O)N(Cc2ccccc2)C3(C)c2ccccc2)cn1 (stereo not drawn),-15%,i,-6%,u,-2%,x,x,x,x
O=c1ccc(N2CCC(NS(=O)(=O)c3ccccc3Cl)CC2)nn1CC1CC1,u,i,5%,-39%,13µM*,27µM*,22µM*,-1%,24µM*
Cc1cccc2nc(C(=O)N3CCCC(c4[nH]ncc4-c4ccccc4)C3)cn12 (stereo not drawn),u,i,3%[11.5 µM],u,u,u,u,-2%,8%
CC(C)(C)C(=O)N[C@H]1C[C@@H](Cc2cc(CN3CCN(c4ccccc4)CC3)on2)C1(C)C,-34%,i,i,u,11µM*,19µM*,17µM*,-1%,12µM*
CC1(C(=O)NCc2cccnc2)CCCc2cnc(Nc3ccccc3F)nc21 (stereo not drawn),u,i,u,u,2%[70.6 µM],x,x,x,x
Cc1nn(C)c(C)c1C(C)NC(=O)c1ccc(CC2CCN(C(=O)C3CC3)CC2)cc1 (stereo not drawn),u,i,i,u,11µM*,17µM*,17µM*,8%,15µM*
COc1ccc(-n2nc(C3CCN(Cc4cccc5ccccc45)CC3)[nH]c2=O)cc1,u,i,u,u,11µM*,24µM*,24µM*,0%,27µM*
O=C(c1cc2ccccc2[nH]1)N1CCC2(C1)NC(=O)N(Cc1ccc(F)cc1)C2=O (stereo not drawn),u,i,i,u,22µM*,u,u,-23%,31µM*
CCN(CC)c1cc(CCC(=O)NCc2ccc(Cl)cc2)ccn1,-18%,i,1%,u,-12%,x,x,x,x
O=C(c1ccc(F)cc1)N1CCC(n2cc(-c3nc(-c4ccccc4)no3)nn2)CC1,u,i,i,u,u,u,u,-17%,24µM*
COc1ccc(C(=O)Nc2ccc(-c3noc([C@@H]4CCCN4Cc4ccccc4C)n3)cn2)cc1,-50%,i,-13%,u,10µM*,7.7µM*,12µM*,-16%,9.7µM*
Cc1noc(C)c1-c1ccc2c(n1)CN(Cc1ccc(F)cc1)C(=O)CO2,u,i,5%[88.5 µM],u,-16%[70.6 µM],x,x,x,x
O=C1NC2(CCN(C(=O)c3ccccn3)CC2)COc2ccccc21,3%[138 µM],i,-6%[88.5 µM],-15%[172 µM],u,u,25µM*,-14%[86.2 µM],12%[86.2 µM]
Cc1ccc2c(n1)N(C)[C@H](CO)CCN(Cc1ccc(F)c(F)c1)C2,-26%[174 µM],i,-17%[88.5 µM],u,-3%[70.6 µM],x,x,x,x
CCOc1ccc(CN2CCN(c3nc4ccccc4o3)CC2CCO)cc1 (stereo not drawn),-17%,i,-7%[11.5 µM],35µM*,14µM*,22µM*,24µM*,-2%,22µM*
CN(Cc1ccc(F)cc1)c1ccc2ncc(Nc3ccnc(N4CCOCC4)c3)n2n1,u,i,i,u,10µM*,25µM*,16µM*,-3%[86.2 µM],18µM*
COc1cccc(N2C(=O)NC(=NC3CCCCC3)C23CCN(C(=O)c2ccccc2OC)C3)c1 (stereo not drawn),-2%,x,0%,i,x,x,x,x,x
COc1ccc(CC(=O)N2CCCN(c3cc(-c4ccc(OC)cc4)[nH]n3)CC2)cc1,u,i,u,u,u,u,u,0%,-19%
Cc1cc(C(=O)NC(C)c2cnc(N3CCCCCCC3)nc2C)n[nH]1 (stereo not drawn),u,i,i,u,10µM*,22µM*,24µM*,0%,22µM*
